The text below walks through data of PubChem BioAssay (NCATS).

A short description of test [1]: qHTS assay for small molecule antagonists of peroxisome proliferator-activated receptor delta signaling (AID 588535).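 Note: cells co-treated with a PPAR-delta agonist as stimulator during compound exposure.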 The conditions noted are these: HEK293T PPARd-UAS-bla, beta-lactamase FRET ratio, 18 h; 460 nm channel. The gist of the method: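 Titrations were run on PPAR-delta-UAS-bla HEK293T cells in charcoal/dextran-stripped serum, incubated 18 h at 37 C. CCF4 fluorescence (460/530 nm) after 2 h RT; Hill equation yields IC50 and maximal response.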
In general terms: In qHTS, concentration-response curves come from the screen itself.

In test [2] the target is Peroxisome proliferator-activated receptor gamma (Homo sapiens) (UniProt P37231). The experiment in a line: qHTS assay for small molecule agonists of peroxisome proliferator-activated receptor gamma signaling (AID 588536; active = well fitted curve in the direction sought with a large enough effect in the signal ratio, with a control signal flat, not every such curve was filed as active; the % refers to the signal ratio). As to conditions: HEK293 PPARg-UAS-bla, beta-lactamase ratio, 16 h, percent of rosiglitazone response, DMSO as zero; series mostly up to 76.7 µM. The gist of the method: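 Using GeneBLAzer HEK293 cells, response was quantified by CCF4 fluorescence and normalized between basal DMSO (0%) and rosiglitazone 2 uM (100%); curves yielded half-maximal stimulation concentration and efficacy.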
Chain of Peroxisome proliferator-activated receptor gamma (Homo sapiens) (P37231 whole entry, looked up): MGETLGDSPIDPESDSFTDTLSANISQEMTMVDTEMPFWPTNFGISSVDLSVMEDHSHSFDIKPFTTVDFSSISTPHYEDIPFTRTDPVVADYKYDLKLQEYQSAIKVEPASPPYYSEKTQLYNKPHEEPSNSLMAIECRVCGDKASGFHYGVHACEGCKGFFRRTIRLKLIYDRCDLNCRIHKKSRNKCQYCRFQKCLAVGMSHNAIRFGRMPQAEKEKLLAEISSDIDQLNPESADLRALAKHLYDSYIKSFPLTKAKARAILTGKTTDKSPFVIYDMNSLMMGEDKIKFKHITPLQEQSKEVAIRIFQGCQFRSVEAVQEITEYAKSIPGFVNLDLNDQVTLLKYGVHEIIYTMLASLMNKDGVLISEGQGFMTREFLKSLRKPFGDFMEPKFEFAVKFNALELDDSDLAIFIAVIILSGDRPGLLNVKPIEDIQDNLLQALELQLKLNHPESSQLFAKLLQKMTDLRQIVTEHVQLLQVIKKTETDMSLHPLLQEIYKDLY

Test [3] concerns the target Vitamin D3 receptor (Homo sapiens) (UniProt P11473). Description: qHTS assay for small molecule antagonists of vitamin D receptor signaling (AID 588541; calls by dose curve;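 note: receptor activated by calcitriol during compound treatment; % is set by controls: 0 for no effect and ±100 for the full control effect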). The conditions noted are these: HEK293T VDR-UAS-bla, beta-lactamase ratio, antagonist mode; series mostly up to 76.7 µM. Put shortly:
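Antagonist-mode beta-lactamase reporter assay: HEK293T VDR-UAS-bla cells were exposed to titrated compound alongside 1-alpha,25-dihydroxyvitamin D3 at 3 nM final for 16 h. Values were normalized to the 50 nM agonist control and DMSO basal, with IC50 and efficacy from Hill equation fits.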

For test [4] the target is unchanged. Description: qHTS assay for small molecule agonists of vitamin D receptor signaling (AID 588543; calls by dose curve). The conditions noted are these: HEK293T VDR-UAS-bla, beta-lactamase ratio, 16 h; series mostly up to 76.8 µM. Put shortly: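 Agonist-mode beta-lactamase reporter: HEK293T VDR-UAS-bla cells in charcoal-stripped 2% FBS, compound series 16 h 37 C, CCF4 2 h RT. EC50 from Hill fit, scaled against DMSO and 50 nM calcitriol control.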

A short description of test [5]: qHTS assay for small molecule agonists of retinoid X receptor alpha signaling (AID 588544; calls by dose curve; note: potency is the fitted concentration of half-maximal effect). As to conditions: HEK293T RXRa-UAS-bla, beta-lactamase reporter, 18 h; 530 nm emission.
Test [6] addresses Retinoic acid receptor RXR-alpha (Homo sapiens) (UniProt P19793). The test is described as above. The conditions noted are these: HEK293T RXRa-UAS-bla, beta-lactamase reporter, 18 h; series mostly up to 76.7 µM.
The target of test [7] is Thyroid hormone receptor beta (Homo sapiens) (UniProt P10828). The experiment in a line: qHTS assay for small molecule agonists of thyroid hormone receptor beta signaling (AID 588545; calls by dose curve;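 note: 0% = DMSO only and 100% = 10 nM T3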). The conditions noted are these: TR-UAS-bla GripTite HEK 293, beta-lactamase ratio, agonist mode, 18 h; series mostly up to 76.7 µM. Put shortly:
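TR-UAS-bla GripTite HEK 293 cells (2500/well, medium with 2% charcoal/dextran FBS) were treated in agonist mode for 18 h at 37 C, titrated. Beta-lactamase was read by CCF4 ratio after 2 h; normalized to 10 nM T3 (100%) and DMSO, Hill-fitted for EC50 and efficacy.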

Test [8] in a line: qHTS assay for small molecule activators of the p53 signaling pathway (AID 651743; active = well fitted activation curve with a large enough effect in the signal ratio, not every such curve was filed as active; the % refers to the signal ratio; note: % of control where 0% means no effect). As to conditions: HCT-116 p53RE-bla, beta-lactamase FRET ratio, 16 h; activation: stronger effect = higher value. Put shortly: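 After 16 hours compound treatment at 37 C, HCT-116 cells stably expressing p53RE-driven beta-lactamase were loaded with LiveBLAzer B/G FRET substrate for 2 hours at room temperature. Fluorescence intensity served as the p53 activation read-out.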

Test [9] can be described thus: qHTS assay for small molecule activators of the nuclear factor-kappa B (NF-kB) signaling pathway (AID 651749; active = well fitted activation curve with a large enough effect in the signal ratio; the % refers to the signal ratio; note: % of control where 0% means no effect). As to conditions: NF-kB-bla ME-180 cells, beta-lactamase FRET ratio, 16 h; activation: stronger effect = higher value. Put shortly:
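Activation measured after 16 hr compound treatment at 37C, 5% CO2, of 2,000 ME-180 cells/well stably expressing an NF-kB response element–driven beta-lactamase reporter, via FRET-disruption fluorescence.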

Test [10] in a line: qHTS assay for environmental chemicals that activate the Aryl hydrocarbon Receptor (AhR) signaling pathway (AID 651777). For activation: % of control where 0% means no effect. Note: nearly all actives have a fitted effect of over 15% in size. Note: potency is the fitted concentration of half-maximal effect. As to conditions: 1A2-DRE human hepatoma cells, luciferase, 24 h; activation: stronger effect = higher value. Put shortly:
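Concentration–response screening used 1,200 1A2-DRE cells per well, 24 hr compound exposure (37 C, 5% CO2), and One-Glo luminescence as the AhR-driven CYP1A2 reporter signal.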

For test [11], the target named is Peroxisome proliferator-activated receptor alpha (Homo sapiens) (UniProt Q07869). Description: qHTS assay for small molecule agonists of the peroxisome proliferator-activated receptor alpha (PPARalpha) signaling pathway (AID 651778). Note: % of control where 0% means no effect. The conditions noted are these: PathHunter PPARalpha complementation, chemiluminescence, 6 h; max response: stronger effect = higher value. Put shortly:
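Chemiluminescence from complemented enzyme reported PPARalpha activation in cells after 6 hr of compound treatment at 37 C. The detection reagent was incubated for 60 min at room temperature, and compounds were scored as agonists.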

Test [12] can be described thus: qHTS assay for small molecule agonists of the antioxidant response element (ARE) signaling pathway measured by Nrf2-dependant transcriptional activity (AID 720636; active = well fitted curve in the direction sought with a large enough effect in the repeat runs; an effect the other way counts as inactive or inconclusive;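 note: HepG2 cells with an ARE-driven luciferase reporter; % of control where 0% means no effect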). The conditions noted are these: ARE-luc HepG2, Nrf2 luciferase reporter, 16 h; series mostly up to 92.4 µM. The gist of the method:
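Attachment 6 hr at 37 C, then compound versus DMSO vehicle for 16 hr in ARE-luc HepG2 cells (1% dialyzed FBS); luminescence recorded 30 min after ONE-Glo addition at room temperature.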

A short description of test [13]: qHTS assay for small molecule agonists of the antioxidant response element (ARE) signaling pathway measured by Nrf2-dependant transcriptional activity - cell viability counter screen (AID 720653; active = well fitted curve in the direction sought with a large enough effect in the repeat runs; an effect the other way counts as inactive or inconclusive; note: % is set by controls: 0 for no effect and ±100 for the full control effect). The conditions noted are these: ARE-bla HepG2 viability, CellTiter-Glo ATP luminescence, 16 h; max response: stronger effect = lower value. Put shortly: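 Cytotoxicity counter screen: intracellular ATP quantified by CellTiter-Glo luminescence in the same ARE-bla HepG2 plates, after 16 h compound exposure and a 2 h beta-lactamase substrate step.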

Test [14] in a line: qHTS assay for cell viability of HEK293 cells (AID 743288). Note: % is set by controls: 0 for no effect and ±100 for the full control effect; nearly all actives have a fitted effect of over 50% in size. The conditions noted are these: ATP luminescence (CellTiter-Glo), 18 h; max response: stronger effect = lower value. The gist of the method: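 Readout is luciferase-coupled ATP content (CellTiter-Glo luminescence, 30 min room temperature) as a measure of metabolically competent cells. Parental HEK293 cells were plated 5 h or more before compound addition, then treated 18 h at 37 C.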

Test [15] can be described thus: qHTS assay for cell viability of the p53RE-bla HCT-116 cell line (AID 743292). Note: % is set by controls: 0 for no effect and ±100 for the full control effect; nearly all actives have a fitted effect of over 55% in size. The conditions noted are these: p53RE-bla HCT-116 viability, ATP luminescence, 16 h; series mostly up to 95 µM. Put shortly: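 Compound-exposed HCT-116 (p53RE-bla) cells, 4,000 per well, were kept 16 h at 37 C following a 5 h preincubation. Cell number was estimated from total ATP by CellTiter-Glo luminescence read after 30 min at room temperature.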

Test [16] concerns the target Nuclear receptor subfamily 1 group I member 2 (Rattus norvegicus) (UniProt Q9R1A7). Description: qHTS assay for small molecule activators of the rat pregnane X receptor (rPXR) signaling pathway (AID 651751; call rule not given here; note: 0% is about no effect). As to conditions: rPXR reporter cells, luciferase (One-Glo), 24 h.
Test [17] is described as follows: qHTS assay for small molecule activators of the human pregnane X receptor (PXR) signaling pathway (AID 720659; call rule not given here; note: 0% is about no effect). The conditions noted are these: DPX-2 HepG2 CYP3A4-luciferase, 24 h; series mostly up to 92.3 µM.
Test [18] has as its target Peroxisome proliferator-activated receptor gamma (Homo sapiens) (UniProt P37231). The experiment in a line: qHTS assay for small molecule antagonists of peroxisome proliferator-activated receptor gamma signaling (AID 588537; active = well fitted inhibition curve with a large enough effect in the signal ratio, with a control signal flat, not every such curve was filed as active; the % refers to the signal ratio;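 note: reporter cells co-stimulated with 50 nM rosiglitazone agonist during compound treatment; % of control where 0% means no effect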). As to conditions: HEK293 PPARg-UAS-bla, beta-lactamase ratio, antagonist mode; series mostly up to 76.8 µM. The gist of the method: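 Antagonist-mode β-lactamase reporter screen run as a titration series. HEK293 PPARγ-UAS-bla cells are stimulated with rosiglitazone (50 nM final) for 16 h, then CCF4 is read at 460/530 nm. Data are scaled between DMSO and rosiglitazone and fitted to the Hill equation.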

Test [19] in a line: qHTS assay for small molecule antagonists of retinoid X receptor alpha signaling (AID 588546; active = well fitted inhibition curve with a large enough effect in the signal ratio, with a control signal flat, not every such curve was filed as active; the % refers to the signal ratio;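 note: cells stimulated with 9-cis-retinoic acid as agonist; % is set by controls: 0 for no effect and ±100 for the full control effect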). As to conditions: HEK293T RXRa-UAS-bla, beta-lactamase ratio, antagonist mode; measured here: W530 green channel, cytotoxicity proxy. The gist of the method:
(§1)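 Beta-lactamase reporter inhibition, read as CCF4 fluorescence ratio (ex 405, em 460/530 nm) after 2 h at RT. HEK293T UAS-bla cells, 2500/well, were stimulated with 9-cis-RA at 500 or 100 nM final alongside test compound for 18 h at 37 C.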

Test [20] addresses Retinoic acid receptor RXR-alpha (Homo sapiens) (UniProt P19793). The description is as above. The conditions noted are these: HEK293T RXRa-UAS-bla, beta-lactamase ratio, antagonist mode. The gist of the method:
as §1

Records with an inconclusive call do not appear. Activity calls are given as the source filed them. Unless noted, calls come from the whole dose curve; as a rule, active = well fitted curve in the direction sought with a large enough effect; inconclusive = small, poorly fitted or top-dose-only effect, or another doubt; inactive = no such curve, though single readings can be large; an effect the other way counts as inactive or inconclusive.

Chain of Nuclear receptor subfamily 1 group I member 2 (Rattus norvegicus) (Q9R1A7 whole entry, looked up): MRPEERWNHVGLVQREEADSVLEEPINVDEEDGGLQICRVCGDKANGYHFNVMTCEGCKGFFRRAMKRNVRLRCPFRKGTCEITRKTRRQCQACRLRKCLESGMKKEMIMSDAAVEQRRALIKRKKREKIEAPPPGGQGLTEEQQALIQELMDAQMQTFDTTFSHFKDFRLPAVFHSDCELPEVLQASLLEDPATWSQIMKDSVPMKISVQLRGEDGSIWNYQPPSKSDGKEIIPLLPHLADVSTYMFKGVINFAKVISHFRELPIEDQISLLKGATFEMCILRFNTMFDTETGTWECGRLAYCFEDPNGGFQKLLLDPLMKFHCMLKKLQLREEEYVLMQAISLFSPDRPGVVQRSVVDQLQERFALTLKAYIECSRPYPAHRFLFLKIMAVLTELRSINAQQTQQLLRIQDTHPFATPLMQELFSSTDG
Chain of Thyroid hormone receptor beta (Homo sapiens) (P10828 whole entry, looked up): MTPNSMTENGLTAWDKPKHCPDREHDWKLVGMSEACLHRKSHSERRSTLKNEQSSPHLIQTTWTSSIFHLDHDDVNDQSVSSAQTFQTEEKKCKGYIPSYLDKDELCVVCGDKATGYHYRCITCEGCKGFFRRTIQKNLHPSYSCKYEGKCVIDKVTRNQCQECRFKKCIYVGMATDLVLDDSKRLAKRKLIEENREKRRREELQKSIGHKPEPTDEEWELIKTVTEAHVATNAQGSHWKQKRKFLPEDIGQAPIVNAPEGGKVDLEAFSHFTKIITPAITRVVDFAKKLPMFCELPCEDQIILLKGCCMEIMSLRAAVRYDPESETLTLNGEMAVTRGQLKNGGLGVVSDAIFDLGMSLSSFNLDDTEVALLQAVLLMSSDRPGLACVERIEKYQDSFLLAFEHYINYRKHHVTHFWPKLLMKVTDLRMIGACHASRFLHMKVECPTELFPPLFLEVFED
Chain of Retinoic acid receptor RXR-alpha (Homo sapiens) (P19793 whole entry, looked up): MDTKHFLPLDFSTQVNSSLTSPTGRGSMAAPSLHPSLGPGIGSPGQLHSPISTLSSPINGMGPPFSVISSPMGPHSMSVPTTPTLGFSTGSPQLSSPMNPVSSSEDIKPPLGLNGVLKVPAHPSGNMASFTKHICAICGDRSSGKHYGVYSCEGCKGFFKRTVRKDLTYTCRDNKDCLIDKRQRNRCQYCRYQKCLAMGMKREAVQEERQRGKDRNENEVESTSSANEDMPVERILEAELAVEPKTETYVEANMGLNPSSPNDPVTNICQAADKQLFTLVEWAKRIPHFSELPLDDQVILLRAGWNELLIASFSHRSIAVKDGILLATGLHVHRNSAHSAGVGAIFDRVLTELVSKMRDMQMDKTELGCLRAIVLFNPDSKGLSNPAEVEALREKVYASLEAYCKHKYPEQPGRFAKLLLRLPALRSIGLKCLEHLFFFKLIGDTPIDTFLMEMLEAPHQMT
Chain of Vitamin D3 receptor (Homo sapiens) (P11473 whole entry, looked up): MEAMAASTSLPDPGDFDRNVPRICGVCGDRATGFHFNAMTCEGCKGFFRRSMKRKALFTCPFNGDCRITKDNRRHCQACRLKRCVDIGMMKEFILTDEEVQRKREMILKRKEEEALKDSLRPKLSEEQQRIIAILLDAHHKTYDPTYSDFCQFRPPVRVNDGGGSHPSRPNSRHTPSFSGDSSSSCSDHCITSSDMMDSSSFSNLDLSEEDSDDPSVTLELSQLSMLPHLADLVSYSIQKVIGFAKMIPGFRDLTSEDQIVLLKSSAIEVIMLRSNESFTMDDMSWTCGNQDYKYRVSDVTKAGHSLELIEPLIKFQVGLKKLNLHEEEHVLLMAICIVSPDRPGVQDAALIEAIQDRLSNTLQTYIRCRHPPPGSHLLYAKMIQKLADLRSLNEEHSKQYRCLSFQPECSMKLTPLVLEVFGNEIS
Chain of Peroxisome proliferator-activated receptor alpha (Homo sapiens) (Q07869 whole entry, looked up): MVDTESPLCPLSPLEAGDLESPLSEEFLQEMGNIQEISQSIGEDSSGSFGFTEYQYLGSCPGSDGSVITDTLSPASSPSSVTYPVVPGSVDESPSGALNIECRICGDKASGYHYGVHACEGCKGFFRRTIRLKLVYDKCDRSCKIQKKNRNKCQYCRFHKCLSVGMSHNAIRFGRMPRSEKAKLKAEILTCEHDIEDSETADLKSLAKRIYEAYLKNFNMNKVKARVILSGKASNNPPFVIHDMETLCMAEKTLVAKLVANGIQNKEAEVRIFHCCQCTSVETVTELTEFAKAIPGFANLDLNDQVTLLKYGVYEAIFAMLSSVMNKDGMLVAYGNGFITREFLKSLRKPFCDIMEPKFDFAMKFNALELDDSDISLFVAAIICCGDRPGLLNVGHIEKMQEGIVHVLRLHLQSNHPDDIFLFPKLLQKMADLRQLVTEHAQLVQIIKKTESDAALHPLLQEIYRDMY

For `CCCCOCCOCCOC(C)=O`, the max response in [1] was 11.1%; in test [5] it was -16.2%; in [11] it was -0.313% (inactive); in [13] it was -1.74% (inactive); in test [14], 5.77% (inactive); in test [16], -2.22% (inactive). Moreover, the outcome in test [2], in test [4] and in [17] was inactive. The Potency result in [3], in [6], in test [7], in [12] and in test [15] was “inactive” each time. Further, the activation in [8] was -0.502% (inactive); in test [9], -2.2% (inactive); in test [10], -2.27% (inactive).

Regarding `CC(C)CCCCCCc1ccc(OCCOCCO)cc1`, the max response in test [5] was -48.7%; in [13], -4.66% (inactive); in test [16], -16.1% (inactive). In test [6], the Potency is 3.55 µM (active). Further, in test [10], the activation was -9.42% (inactive). For the same compound, in [12], the Potency result was “inactive”.

In the case of `CCCCCCCC/C=C\CCCCCCCCCCCCC`, the max response is 20.5% in test [1]; 4.69% in test [5]; -11.4% in test [19]; 1.65% (inactive) in [20]; -1.02% (inactive) in [11]; 1.5% (inactive) in [13]. For the same compound, the max response in test [14] is -4.21% (inactive); in test [16], -1.72% (inactive). Also, the result in test [2] and in test [17] was inactive. Besides, the Potency entry in test [18], in test [3], in test [6], in [7], in test [12] and in [15] was “inactive” in each case. Besides, the activation in test [9] was -1.6% (inactive); in [10], -0.312% (inactive).

Consider `CC1COCc2cc3c(cc21)C(C)(C)C(C)C3(C)C` (stereo not drawn), for which the max response in test [1] was -16.1%; in test [5], -11.9%; in test [19], -17.6%; in [20], 0.528% (inactive); in test [11], 7.58% (inactive); in test [13] it was -2.78% (inactive). Also, the max response in [14] was -3.83% (inactive); in [16], 3.75% (inactive). Also, the outcome in test [2] and in [4] was inactive. The Potency result in test [3], in test [6], in [7], in [12] and in [15] was “inactive” each time. For the same compound, the activation in test [8] was -1.06% (inactive); in test [9], 1.51% (inactive); in [10] it was 1.13% (inactive).

For the compound `O=[N+]([O-])c1ccc2c(c1)Cc1ccccc1-2`, the max response is 11.1% in [1]; -11.5% in test [5]; -2.02% in test [19]; -0.719% (inactive) in test [11]; -13.8% (inactive) in test [13]; -16.4% (inactive) in test [14]. Besides, the max response in test [16] is 5.85% (inactive). Also, the Potency entry in [18], in test [6], in [7] and in [15] was “inactive” each time. The activation in [8] is 4.31% (inactive); in test [9], -1.58% (inactive); in [10], 0.842% (inactive). Besides, in [17], the compound was called inactive.

For the compound `CC(=O)Nc1ccc(N=Nc2cc(C)ccc2O)cc1`, the max response in test [1] is 14%; in [5] it was 3.3%; in [19], -4.33%; in test [20], -20.6% (inactive); in [11], -3.57% (inactive); in test [13] it was 1.65% (inactive). For the same compound, the max response in test [14] is -16.4% (inactive); in test [16] it was 1.28% (inactive). For the same compound, the outcome in test [4] was inactive. Moreover, the Potency result in [6], in test [7] and in [15] was “inactive” each time. Also, the activation in test [9] is -1.84% (inactive). In addition, the Potency in [10] was 4.47 µM (active).
